Data published in PubChem BioAssay (EPA / NIEHS).
Active and inactive are the calls of the source. How the source made its calls: active means hit-call score of the fitted dose curve at least 0.9, where 1 is the maximum; inactive means score below 0.9.

Tests used:
[1] = read-out: TIMP metallopeptidase inhibitor 1 (TIMP1), TIMP1 (gene 7076); test: BSK_hDFCGF_TIMP1: BioMAP Diversity Plus: hDFCGF Assay for TIMP metallopeptidase inhibitor 1 (TIMP1) Biomarker Activity (AID 2283062); details: primary human foreskin fibroblasts; actives raise or lower the signal
How it was run: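 Fibroblasts from human foreskin are treated with test chemical and harvested at 24 h. TIMP-1 is quantified by ELISA, and gain or loss of signal is scored against DMSO.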

[2] = read-out: Matrix Metallopeptidase 1 (MMP1), MMP1 (gene 4312); test: BSK_hDFCGF_MMP1: BioMAP Diversity Plus: hDFCGF Assay for Matrix Metallopeptidase 1 (MMP1) Biomarker Activity (AID 2283064); details: primary human foreskin fibroblasts; actives raise or lower the signal
How it was run: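 ELISA read-out of MMP1 from human foreskin fibroblasts (primary skin cells), 24 h post-dose. Gain or loss of signal was fitted bidirectionally versus DMSO negative control; cytotoxicity was checked by SRB in parallel cultures.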

[3] = read-out: Vascular cell adhesion molecule 1 (VCAM1), VCAM1 (gene 7412); test: BSK_hDFCGF_VCAM1: BioMAP Diversity Plus: hDFCGF Assay for Vascular cell adhesion molecule 1 (VCAM1) Biomarker Activity (AID 2283065); details: primary human foreskin fibroblasts; actives raise or lower the signal
How it was run: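 Cells are dosed, cultured for 24 h, then VCAM-1 is quantified by ELISA; signal increases and decreases are both fitted relative to DMSO.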

[4] = read-out: Plasminogen activator inhibitor-1 (PAI1), SERPINE1 (gene 5054); test: BSK_hDFCGF_PAI1: BioMAP Diversity Plus: hDFCGF Assay for Plasminogen activator inhibitor-1 (PAI1) Biomarker Activity (AID 2283066); details: primary human foreskin fibroblasts; actives raise or lower the signal
How it was run: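 ELISA readout of PAI-1 from primary human skin fibroblast cultures, 24 h after compound addition. Gain or loss of signal was fitted bidirectionally against DMSO baseline.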

[5] = read-out: Intercellular Adhesion Molecule 1 (ICAM1), ICAM1 (gene 3383); test: BSK_KF3CT_ICAM1: BioMAP Diversity Plus: KF3CT Assay for Intercellular Adhesion Molecule 1 (ICAM1) Biomarker Activity (AID 2283067); details: primary human keratinocytes with fibroblasts; actives raise or lower the signal
How it was run: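 Dose the keratinocyte/fibroblast co-culture, wait 24 h, measure ICAM-1 by ELISA, then fit increases or decreases against DMSO. Cytotoxicity is checked in parallel cultures by SRB total-protein staining.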

[6] = read-out: Interferon-gamma inducible Protein 10 (IP10), CXCL10 (gene 3627); test: BSK_KF3CT_IP10: BioMAP Diversity Plus: KF3CT Assay for Interferon-gamma inducible Protein 10 (IP10) Biomarker Activity (AID 2283068); details: primary human keratinocytes with fibroblasts; actives raise or lower the signal
How it was run: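 Human keratinocyte plus foreskin fibroblast primary co-culture exposed to test chemical for 24 h; IP-10 measured by ELISA. Concentration-response fitted bidirectionally against DMSO control as baseline.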

[7] = read-out: Interleukin-1 alpha (IL1a), IL1A (gene 3552); test: BSK_KF3CT_IL1a: BioMAP Diversity Plus: KF3CT Assay for Interleukin-1 alpha (IL1a) Biomarker Activity (AID 2283070); details: primary human keratinocytes with fibroblasts; actives raise or lower the signal
How it was run: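 Primary skin co-culture (keratinocytes, foreskin fibroblasts), 24 h exposure; ELISA for IL-1a; bidirectional curve fit vs DMSO.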

[8] = read-out: TIMP metallopeptidase inhibitor 2 (TIMP2), TIMP2 (gene 7077); test: BSK_KF3CT_TIMP2: BioMAP Diversity Plus: KF3CT Assay for TIMP metallopeptidase inhibitor 2 (TIMP2) Biomarker Activity (AID 2283071); details: primary human keratinocytes with fibroblasts; actives raise or lower the signal
How it was run: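 ELISA readout of TIMP-2 in keratinocyte plus foreskin fibroblast co-cultures (human skin primary cells), 24 h post-dose. Gain or loss of signal fitted relative to DMSO.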

[9] = read-out: Transforming growth factor beta 1 (TGFb1), TGFB1 (gene 7040); test: BSK_KF3CT_TGFb1: BioMAP Diversity Plus: KF3CT Assay for Transforming growth factor beta 1 (TGFb1) Biomarker Activity (AID 2283072); details: primary human keratinocytes with fibroblasts; actives raise or lower the signal
How it was run: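 Read-out: ELISA for TGF-b1 in keratinocyte/foreskin fibroblast human skin co-culture, 24 h after dosing; bidirectional curve fit vs DMSO baseline; gain or loss of signal scored.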

[10] = read-out: C-C motif chemokine 2 (Homo sapiens) (UniProt P13500); test: BSK_KF3CT_MCP1: BioMAP Diversity Plus: KF3CT Assay for Monocyte Chemoattractant Protein 1 (MCP1/CCL2) Biomarker Activity (AID 2283073); details: primary human keratinocytes with fibroblasts; actives raise or lower the signal
How it was run: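 Keratinocytes and foreskin fibroblasts were co-cultured, dosed with chemical, and sampled 24 h later. MCP-1 was quantified by ELISA, and the endpoint was analyzed with bidirectional fitting using DMSO as negative control.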

[11] = read-out: Matrix Metallopeptidase 9 (MMP9), MMP9 (gene 4318); test: BSK_KF3CT_MMP9: BioMAP Diversity Plus: KF3CT Assay for Matrix Metallopeptidase 9 (MMP9) Biomarker Activity (AID 2283074); details: primary human keratinocytes with fibroblasts; actives raise or lower the signal
How it was run: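 ELISA read-out of MMP-9 at 24 h post-dosing in a co-culture of human skin keratinocytes and foreskin fibroblasts. Gain or loss of signal was fitted in both directions against DMSO.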

[12] = read-out: urokinase plasminogen activator (uPA), PLAU (gene 5328); test: BSK_KF3CT_uPA: BioMAP Diversity Plus: KF3CT Assay for urokinase plasminogen activator (uPA) Biomarker Activity (AID 2283075); details: primary human keratinocytes with fibroblasts; actives raise or lower the signal
How it was run: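 Skin co-culture (keratinocytes + foreskin fibroblasts), human primary; 24 h post-dose; uPA by ELISA; gain/loss fit vs DMSO baseline.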

CD40, CD40 (gene 958) = test: BSK_LPS_CD40: BioMAP Diversity Plus: LPS Assay for CD40 Biomarker Activity (AID 2283076); details: primary human HUVEC with PBMC; actives raise or lower the signal
How it was run: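 CD40 signal, measured by ELISA, is fitted in both directions relative to DMSO vehicle. The system is an LPS-driven human vascular primary co-culture of endothelial cells and PBMC, sampled 24 h after compound addition.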

[13] = read-out: E-selectin (Homo sapiens) (UniProt P16581); test: BSK_LPS_Eselectin: BioMAP Diversity Plus: LPS Assay for Eselectin Biomarker Activity (AID 2283077); details: primary human HUVEC with PBMC; actives raise or lower the signal
How it was run: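 Signal of E-selectin, detected by ELISA, served as the endpoint; cells were umbilical vein endothelium with PBMC, read 24 h after treatment. DMSO defined baseline, and both increases and decreases were fitted.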

[14] = read-out: Interleukin-8 (IL8), CXCL8 (gene 3576); test: BSK_LPS_IL8: BioMAP Diversity Plus: LPS Assay for Interleukin-8 (IL8) Biomarker Activity (AID 2283078); details: primary human HUVEC with PBMC; actives raise or lower the signal
How it was run: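 Endothelial cells and PBMC from human donors are co-cultured, treated with chemicals and LPS, then assayed for IL-8 by ELISA after 24 h. Parallel SRB staining (0.1% SRB after 10% TCA fixation, 560 nm) flags cytotoxicity.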

[15] = BSK_LPS_SRB: Viability Assessment in the BioMAP Diversity Plus: LPS Assay (AID 2283079); details: primary human HUVEC with PBMC;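 further: total protein by sulforhodamine B absorbance as a cytotoxicity measure; measured one day after compound addition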
How it was run: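 Overt cytotoxicity was gauged by sulforhodamine B total-protein staining in a primary human vascular endothelial and mononuclear cell co-culture 24 h post-dosing. Activity was fitted in both directions relative to DMSO.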

[16] = read-out: Interleukin-1 alpha (IL1a), IL1A (gene 3552); test: BSK_LPS_IL1a: BioMAP Diversity Plus: LPS Assay for Interleukin-1 alpha (IL1a) Biomarker Activity (AID 2283080); details: primary human HUVEC with PBMC; actives raise or lower the signal
How it was run: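 Measured: IL-1 alpha via ELISA at 24 h in LPS-activated human umbilical vein endothelium–PBMC co-culture. Baseline: DMSO, bidirectional fitting.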

[17] = read-out: Monocyte Chemoattractant Protein-1 (MCP1), CCL2 (gene 6347); test: BSK_LPS_MCP1: BioMAP Diversity Plus: LPS Assay for Monocyte Chemoattractant Protein-1 (MCP1) Biomarker Activity (AID 2283081); details: primary human HUVEC with PBMC; actives raise or lower the signal
How it was run: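 LPS-stimulated HUVEC/PBMC co-culture; chemical, 24 h; MCP-1 by ELISA; bidirectional fit vs DMSO; cytotoxicity via SRB (0.1% stain, 10% TCA fix, 560 nm) in parallel wells.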

[18] = BSK_KF3CT_SRB: Viability Assessment in the BioMAP Diversity Plus: KF3CT Assay (AID 2283069); details: primary human keratinocytes with fibroblasts
How it was run: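 SRB read-out at 560 nm (0.1% stain, TCA-fixed cells) gauges overt cytotoxicity in a human skin keratinocyte–fibroblast co-culture 24 h post-dosing. Signal change was fitted bidirectionally relative to DMSO control.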

Measured: outcome

E-selectin (Homo sapiens), sequence (P16581 whole entry, looked up): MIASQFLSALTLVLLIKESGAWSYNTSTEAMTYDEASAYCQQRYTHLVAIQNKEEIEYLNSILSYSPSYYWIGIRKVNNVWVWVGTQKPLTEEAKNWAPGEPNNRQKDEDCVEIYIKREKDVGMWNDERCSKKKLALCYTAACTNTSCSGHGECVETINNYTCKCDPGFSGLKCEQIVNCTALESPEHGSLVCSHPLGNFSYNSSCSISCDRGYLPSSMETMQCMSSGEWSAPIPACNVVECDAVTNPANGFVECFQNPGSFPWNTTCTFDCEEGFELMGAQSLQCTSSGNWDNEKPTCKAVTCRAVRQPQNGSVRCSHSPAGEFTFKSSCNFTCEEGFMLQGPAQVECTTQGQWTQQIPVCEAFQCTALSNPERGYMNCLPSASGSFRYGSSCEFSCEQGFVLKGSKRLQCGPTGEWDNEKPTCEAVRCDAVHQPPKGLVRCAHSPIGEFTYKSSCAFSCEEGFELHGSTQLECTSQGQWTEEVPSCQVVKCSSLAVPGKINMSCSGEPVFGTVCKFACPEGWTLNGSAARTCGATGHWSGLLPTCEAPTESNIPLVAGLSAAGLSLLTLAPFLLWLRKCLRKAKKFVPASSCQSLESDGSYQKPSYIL

O=S(=O)(O)C(F)(F)C(F)(F)C(F)(F)C(F)(F)F
not listed: [18]
inactive: all other assays above

CC#Cc1cc(C)nc(Nc2ccccc2)n1
not listed: CD40, CD40 (gene 958) | [17] | [18]
inactive: all other assays above

CC(C)C(=O)OCC(C)(C)C(OC(=O)C(C)C)C(C)C (configuration not stated)
not listed: CD40, CD40 (gene 958) | [17] | [18]
inactive: all other assays above

CN(C)CCO
not listed: [17] | [18]
inactive: all other assays above

Cc1cc(-c2ccc(N)c(C)c2)ccc1N
not listed: CD40, CD40 (gene 958) | [17]
inactive: all other assays above

C[C@]12CCC(=O)C=C1CC[C@@H]1[C@@H]2CC[C@]2(C)C(=O)CC[C@@H]12
not listed: [17] | [18]
inactive: all other assays above

c1ccc(-c2ccccc2)cc1
not listed: [10] | CD40, CD40 (gene 958) | [18]
inactive: all other assays above

CCC(C)(CC)c1cc(NC(=O)c2c(OC)cccc2OC)on1
not listed: CD40, CD40 (gene 958)
inactive: all other assays above

O=C(NC(=O)c1cc(F)c(F)cc1Cl)Nc1cc(F)ccc1N1CCC(C(=O)O)CC1
not listed: [17] | [18]
inactive: all other assays above
